Molecules are shown by their SMILES. Where a structure was tested more than once in an assay, its records may differ in their call. Calls of active or inactive are those of the source. Calls follow the shape of the full dose curve.
% is scaled to controls: 0 for no effect and ±100 for the full control effect; potency is read from the fitted curve at half-maximal effect.

Muscarinic acetylcholine receptor M1 (Homo sapiens), sequence (P11229 whole entry, looked up): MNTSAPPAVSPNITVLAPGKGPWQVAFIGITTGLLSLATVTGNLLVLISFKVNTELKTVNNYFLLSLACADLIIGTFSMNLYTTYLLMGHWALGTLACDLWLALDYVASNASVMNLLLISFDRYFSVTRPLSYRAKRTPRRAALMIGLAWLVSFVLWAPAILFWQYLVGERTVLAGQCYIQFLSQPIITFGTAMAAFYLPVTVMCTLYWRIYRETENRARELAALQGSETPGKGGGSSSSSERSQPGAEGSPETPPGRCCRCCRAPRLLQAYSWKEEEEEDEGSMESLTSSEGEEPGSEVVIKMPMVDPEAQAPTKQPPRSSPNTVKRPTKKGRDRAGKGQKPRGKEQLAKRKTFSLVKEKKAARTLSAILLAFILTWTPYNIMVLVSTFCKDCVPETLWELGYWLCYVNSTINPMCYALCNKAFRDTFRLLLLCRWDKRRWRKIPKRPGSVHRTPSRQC

The test addresses Muscarinic acetylcholine receptor M1 (Homo sapiens) (UniProt P11229). The experiment in a line: Cholinergic receptor muscarinic 1 (CHRM1) small molecule agonists, cell-based qHTS assay (AID 1963589). Also: nearly all actives have a fitted effect of over 35% in size. As to conditions: CHRM1-CHO cells, agonist mode, calcium flux fluorescence; series mostly up to 76.8 µM; activation: at the top concentration. From the text: National Center for Advancing Translational Sciences [NCATS]
Division of Preclinical Innovation [DPI]
U.S. Environmental Protection Agency [EPA]
National Institutes of Environmental Health Sciences [NIEHS]
National Toxicology Program [NTP]
U.S. Food and Drug Administration [FDA]
The CHRM1 is a muscarinic receptor. This receptor plays a crucial role in learning and memory processes and has long been identified as a promising therapeutic target for the improvement of cognitive decline in Alzheimer's disease (AD). The CHRM1-CHO cell line stably expressing human muscarinic acetylcholine receptor M1 (CHRM1) can be used for screening agonists and antagonists of interactions between CHRM1 and its ligands. The CHRM1-CHO Calcium Flux Assay is a homogeneous fluorescence-based assay for detecting the intracellular calcium level using FDSS kinetic plate reader system.
CHRM1-CHO cells were dispensed at 1000 cells/3uL/well in 1536-well black-clear bottom plates using a Multidrop Dispenser. After the assay plates were incubated at a 37 C/5% CO2 incubator for 18 h, 3 uL of Dye Loading Buffer was transferred to the assay plate by a Flying Reagent Dispenser. The assay plates were incubated at 37 C for 1h. For agonist mode, 23 nL of compounds dissolved in DMSO, positive controls or DMSO only was transferred to the assay plate by a pin tool. […] Each test compound was measured at 15 concentrations in three independent runs.
A general note: In qHTS, concentration-response curves come from the screen itself.
Take `CC(C)c1ccc(O)cc1`: the “activation” value is -1.09% (inactive).

`CCCC(C)(COC(N)=O)COC(N)=O`: the “activation” value is -0.958% (inactive).

`C=CC=O`: the “activation” value is 1.75% (inactive).

Regarding `Cc1cc(Cl)ccc1OC(C)C(=O)O` (stereo not given), the Potency entry is “inactive”.

For `ClCC(Cl)(Cl)Cl`, the “activation” value is -0.275% (inactive).

With `OCCCl`, the “activation” value was 0.301% (inactive).

Turning to `OCC1CO1` (stereo not given), the Potency result is “inactive”.

Turning to `CCCC[n+]1ccccc1C`, the Potency result was “inactive”.

For the molecule `CC(=O)CC(c1ccc(Cl)cc1)c1c(O)c2ccccc2oc1=O` (stereo not given), the “activation” value was -0.0425% (inactive).

Regarding `CCOS(=O)(=O)OCC`, the Potency entry is “inactive”.

In the case of `Nc1ccc(-c2ccccc2)cc1`, the Potency entry was “inactive”.

Turning to `Nc1ccc([N+](=O)[O-])cc1N`, the Potency result was “inactive”.

For `CC(C)(C)C(=O)Cl`, the “activation” value is 2.43% (inactive).

As to `CCCCN(CC)C(=O)SCCC`, the Potency entry is “inactive”.

For `O=P(Cl)(Cl)Cl`, the “activation” value was -0.0775% (inactive).

As to `Clc1cccc(Cl)c1`, the Potency result was “inactive”.

As to `COP(=O)(OC)OC`, the Potency was 49.4 µM (active) and inactive.

On to `Oc1ccc(Cl)cc1Cc1ccccc1`, for which the Potency result is “inactive”.

With `CC(C)(O)C(=O)Nc1ccc([N+](=O)[O-])c(C(F)(F)F)c1`, the Potency result is “inactive”.

On to `Cc1ccc(CCl)cc1`, for which the “activation” value is 0.582% (inactive).

In the case of `CCOP(=O)(OCC)OCC`, the Potency result is “inactive”.

Regarding `CCC(C)Cl` (stereo not given), the “activation” value is 0.987% (inactive).

Regarding `CNC(=S)S`, the Potency result is “inactive”.

In the case of `CC[C@H](N)c1ccccc1`, the “activation” value was -0.553% (inactive).

With `O=C(O)c1cc(Cl)ccc1Cl`, the “activation” value was -0.776% (inactive).

`FC(Cl)(Cl)Cl`: the “activation” value is 0.229% (inactive).

For the molecule `N#Cc1ccccc1Cl`, the “activation” value is 0.348% (inactive).

In the case of `CC(C)OC(=S)S`, the “activation” value is -0.296% (inactive).

On to `CN(C)c1nc(=O)n(C2CCCCC2)c(=O)n1C`, for which the Potency result is “inactive”.

For the molecule `CN(C)N`, the “activation” value was -0.0279% (inactive).

As for `Nc1nc(N)nc(Cl)n1`, the “activation” value is 0.0714% (inactive).

Regarding `CN(C)NC(=O)CCC(=O)O`, the Potency entry is “inactive”.

As to `CC1CC(=O)O1` (stereo not given), the Potency result was “inactive”.

Regarding `CC(C)c1ccc(CO)cc1`, the Potency result was “inactive”.

Take `CN1CCC(N(Cc2ccccc2)c2ccccc2)CC1`: the “activation” value was -0.0128% [at 35.3 µM] (inactive).

As for `C=Cc1cccc(CCl)c1`, the “activation” value is -0.135% [at 200 µM] (inactive).

`CCC(CC)Nc1c([N+](=O)[O-])cc(C)c(C)c1[N+](=O)[O-]`: the Potency entry is “inactive”.

Turning to `OCC(Cl)CCl` (stereo not given), the “activation” value is -0.592% (inactive).

Regarding `CC(C)(O)C#N`, the Potency result was “inactive”.

For `O=C(O)C1C(C(=O)O)C2(Cl)C(Cl)=C(Cl)C1(Cl)C2(Cl)Cl` (stereo not given), the Potency entry is “inactive”.

For the origin of these results see PubChem BioAssay (Tox21).
